# Some compounds were tested as several samples or in several runs, with calls that do not always agree. Activity calls are given as the source filed them. How the source made its calls: active means hit-call score of the fitted dose curve at least 0.9, where 1 is the maximum; inactive means score below 0.9.
# Assay: ATG_TAL_CIS: Attagene CIS-FACTORIAL HepG2 Assay for human TAL Basal Promoter (AID 2282966)
# Conditions: HepG2 Attagene cis-factorial TAL promoter reporter; actives raise or lower the signal
# Method: ATG_CIS is a cell-based, multiplexed-readout assay that uses HepG2, a human liver cell line, with measurements taken at 24 hours after chemical dosing in a 24-well plate.ATG_TAL_CIS is one of 52 assay component(s) measured or calculated from the ATG_CIS assay. It is designed to make measurements of mRNA induction, a form of inducible reporter, as detected with fluorescence intensity signals by Reverse transcription polymerase chain reaction (RT-PCR) and Capillary electrophoresis technology.Data from the assay component ATG_TAL_CIS was analyzed into 1 assay endpoint. This assay endpoint, ATG_TAL_CIS, was analyzed with bidirectional fitting relative to DMSO as the negative control and baseline of activity. Using a type of inducible reporter, measures of mRNA for gain or loss-of-signal activity can be used to understand the background control at the transcription factor-level as they relate to the gene . Furthermore, this assay endpoint can be referred to as a secondary readout, because this assay has produced multiple assay endpoints where this one serves a background control function. To generalize the intended target to other relatable targets, this assay endpoint is annotated to the background measurement intended target family, where the subfamily is internal marker.
# Human liver HepG2 cells are transiently transfected with multiple reporter transcription units (MRTUs) in 6-well plates using FuGene 6 reagent (Roche; 3 ml FuGene/1 mg DNA). The MRTU constructs are regulated by a cis-regulating element (promoter). […] A major difference between the CIS and TRANS system is that in CIS activities of endogenous TFs are measured, whereas the TRANS assay evaluates changes in activities of exogenous, chimeric NR-Gal4 proteins. […] At the end of 24 hour incubation, total RNA was isolated using TriZol reagent (Invitrogen). The isolated RNA is then reverse-transcribed using oligo(dT) primer and Mo-MLV reverse transcriptase (Invitrogen) with DNAse I (Ambion) treatment for 30 min. The one-tenth of the produced cDNA was amplified by PCR using Taq DNA polymerase (Invitrogen) and two reporter sequence-specific primers. The PCR products were fluorescently labeled by primer extension with 6-arboxyfluorescein (6-FAM) 5'-labeled reporter sequence-specific primer (2 min at 95 C, 20 s at 68 C and 10 min at 72 C) and these products were digested with 5U of HpaI (New England Biolabs) for 2h at 37 C. The fragments were purified using Qiaquick PCR columns (Qiagen), analyzed on an ABI 3130xL genetic analyzer (Applied Biosystems) with peak positions identified by using a set of X-rhodamine (ROX)-labeled MapMarker1000 molecular weight standards (BioVentures). The raw capillary electrophoresis data was processed using Attagraph software (Attagene).
Compound,outcome,AC50
Cc1cc(C(C)(C)C)c(O)c(C(C)(C)C)c1,inactive,–
FC(F)(F)C1(F)C(F)(F)C(F)(F)C(F)(F)C(F)(C(F)(F)F)C1(F)F (stereo not given),inactive,–
Oc1c(Cl)ccc(Cl)c1Cl,inactive,–
O=C(O)CN(CCCN(CC(=O)O)CC(=O)O)CC(=O)O,inactive,–
COCN(COC)c1nc(N(COC)COC)nc(N(COC)COC)n1,inactive,–
CCCCCCCCCCCCCCC,inactive,–
FC(F)(F)C1(F)C(F)(F)C(F)(F)C(F)(F)C1(F)F,inactive,–
CC(C)(C)c1ccc(O)c(O)c1,inactive,–
CCCCCCc1ccc(N)cc1,inactive,–
NNC(=O)CCCCC(=O)NN,inactive,–
FC1(F)C=CC(F)(F)C1(F)F,inactive,–
C[C@]12CC[C@@H]3c4ccc(O)cc4CC[C@H]3[C@@H]1C[C@@H](O)[C@@H]2O,inactive,–
NC(=NCCCCCCN=C(N)/N=C(\N)Nc1ccc(Cl)cc1)/N=C(\N)Nc1ccc(Cl)cc1,inactive,119 µM (active)
Brc1ccc(Oc2ccc(Br)cc2Br)cc1,inactive,–
O=C(OC(=O)C(F)(F)C(F)(F)F)C(F)(F)C(F)(F)F,inactive,–
O=C(O)C(F)(F)OC(F)(F)C(F)(F)OC(F)(F)C(F)(F)OC(F)(F)C(F)(F)C(F)(F)C(F)(F)F,inactive,–
O=S(=O)(O)c1ccccc1,inactive,–
CC(C)CCOCCC(C)C,inactive,–
Cc1ccc(N=Nc2c(O)ccc3ccccc23)c(C)c1,inactive,–

Compound,outcome,AC50
CCC(=O)C=Cc1ccc(OC)cc1,inactive,–
N=C(N)c1ccc(OCCCCCOc2ccc(C(=N)N)cc2)cc1,inactive,–
CCCCC=O,inactive,–
C=C(c1ccc(C(=O)O)cc1)c1cc2c(cc1C)C(C)(C)CCC2(C)C,inactive,30.4 µM (active)
OCC1CCC(CO)CC1 (stereo not given),inactive,–
CCc1cccc(CC)c1NC(=O)C(=O)O,inactive,–
FC(F)(F)N1C(F)(F)C(F)(F)OC(F)(F)C1(F)F,inactive,–
CCOC=C(C(=O)OCC)C(=O)OCC,inactive,–
CCCCCCCCCC=CCC1CC(=O)OC1=O (stereo not given),inactive,–
Cc1ccc(C(=O)c2ccccc2)cc1,inactive,–
OCCN1CN(CCO)CN(CCO)C1,inactive,–
Cc1cccc2c1ccc1ccccc12,inactive,–
CS(=O)(=O)c1ccc([C@@H](CC2CCCC2)C(=O)Nc2cnccn2)cc1Cl,–,148 µM (active)
O=C(Nc1ccc(Cl)c(Cl)c1)c1cc(Cl)cc(Cl)c1O,inactive,–
Cc1ccccc1C(OCCN(C)C)c1ccccc1 (stereo not given),inactive,–
OCC(F)(F)C(F)(F)C(F)(F)C(F)(F)C(F)(F)C(F)(F)C(F)(F)C(F)(F)C(F)(F)C(F)(F)C(F)(F)F,inactive,–
CCCCCCOC(=O)c1ccc(O)cc1,inactive,–
Cc1cc(C(=C2C=CC(=Nc3ccc(S(=O)(=O)O)cc3)C=C2)c2ccc(Nc3ccc(S(=O)(=O)O)cc3)cc2)cc(S(=O)(=O)O)c1N,inactive,–
CN(C)c1ccc(C(=C2C=CC(=[N+](C)C)C=C2)c2ccccc2)cc1,inactive,–

# Reference: PubChem BioAssay (EPA / NIEHS)
